From PubChem BioAssay (NCATS)
Where “and” joins values, the source holds several entries; their conditions need not be identical. Equal values may be shown once. Records with an inconclusive call do not appear. Calls of active or inactive are those of the source. Unless noted, calls follow the shape of the dose curve; as a rule, active = well fitted curve in the direction sought with a large enough effect; inconclusive = small, poorly fitted or top-dose-only effect, or another doubt; inactive = no such curve, though single readings can be large; an effect the other way counts as inactive or inconclusive.

Legend:
[1] = qHTS assay for small molecule disruptors of the mitochondrial membrane potential - 5 hr assay (AID 651755; calls by dose curve; also: % is scaled to controls: 0 for no effect and ±100 for the full control effect; nearly all actives have a fitted effect of over 40% in size)
In short: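 HepG2, 2,000 cells/well, overnight attach; cpd or DMSO 5 hr, 37C/5% CO2; Mito-MPS 30 min 37C; fluor 490/535 + 540/590 nm.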

[2] = qHTS assay to identify small molecules that stimulate interleukin-8 (IL-8) secretion (AID 651758; active = well fitted activation curve with a large enough effect in the signal ratio; the % refers to the signal ratio; also: 0% is about no effect)
In short: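 Secreted IL-8 measured by TR-FRET sandwich (cryptate and XL665 antibodies) from THP-1 cells exposed to compound overnight (16 hrs, 37 C).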

[3] = target: Peroxisome proliferator-activated receptor alpha (Homo sapiens) (UniProt Q07869); experiment: qHTS assay for small molecule agonists of the peroxisome proliferator-activated receptor alpha (PPARalpha) signaling pathway (AID 651778); conditions: PathHunter PPARalpha complementation, chemiluminescence, 6 h; stronger effect = higher value; also: % of control where 0% means no effect
Peroxisome proliferator-activated receptor alpha (Homo sapiens), sequence (Q07869 whole entry, looked up): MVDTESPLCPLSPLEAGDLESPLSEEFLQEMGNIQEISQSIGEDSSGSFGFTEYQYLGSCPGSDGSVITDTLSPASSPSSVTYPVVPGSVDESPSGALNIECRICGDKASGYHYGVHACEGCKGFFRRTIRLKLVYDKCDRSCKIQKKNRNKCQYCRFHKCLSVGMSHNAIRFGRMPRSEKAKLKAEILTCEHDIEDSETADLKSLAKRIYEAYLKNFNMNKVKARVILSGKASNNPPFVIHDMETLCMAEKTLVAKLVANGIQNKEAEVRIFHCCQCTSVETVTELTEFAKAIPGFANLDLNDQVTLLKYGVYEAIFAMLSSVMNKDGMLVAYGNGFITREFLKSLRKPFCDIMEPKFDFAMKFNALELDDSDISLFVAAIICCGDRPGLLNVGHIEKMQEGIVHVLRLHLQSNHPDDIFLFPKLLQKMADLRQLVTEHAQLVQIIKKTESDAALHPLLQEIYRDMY
In short: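 Chemiluminescence from complemented enzyme reported PPARalpha activation in cells after 6 hr of compound treatment at 37 C. The detection reagent was incubated for 60 min at room temperature, and compounds were scored as agonists.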

[4] = target: Nuclear receptor ROR-gamma (Homo sapiens) (UniProt P51449); experiment: qHTS assay for small molecule antagonists of the retinoid-related orphan receptor gamma (ROR-gamma) signaling pathway (AID 651802); also: series mostly up to about 92 µM; % is scaled to controls: 0 for no effect and ±100 for the full control effect; nearly all actives have a fitted effect of over 60% in size
Nuclear receptor ROR-gamma (Homo sapiens), sequence (P51449 whole entry, looked up): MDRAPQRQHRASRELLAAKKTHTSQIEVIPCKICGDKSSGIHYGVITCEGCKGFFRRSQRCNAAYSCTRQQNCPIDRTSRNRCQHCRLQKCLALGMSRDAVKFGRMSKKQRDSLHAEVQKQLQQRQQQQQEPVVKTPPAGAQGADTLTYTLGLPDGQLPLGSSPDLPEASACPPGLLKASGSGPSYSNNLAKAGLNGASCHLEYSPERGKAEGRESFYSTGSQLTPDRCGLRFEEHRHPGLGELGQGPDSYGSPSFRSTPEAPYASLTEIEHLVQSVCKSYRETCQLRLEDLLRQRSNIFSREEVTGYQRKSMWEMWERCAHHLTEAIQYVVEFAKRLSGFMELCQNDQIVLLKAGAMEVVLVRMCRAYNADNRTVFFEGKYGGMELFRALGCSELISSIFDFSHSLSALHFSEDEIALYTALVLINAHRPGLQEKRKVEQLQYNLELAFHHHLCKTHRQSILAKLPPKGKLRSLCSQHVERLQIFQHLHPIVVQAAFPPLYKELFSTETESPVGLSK
In short: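 CHO cells carrying TET-inducible ROR-gamma and an ROR response element–luciferase reporter were exposed to compound, then induced with doxycycline. After 16hr at 37C, luminescence was read; lower signal indicates antagonism.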

[5] = qHTS assay for small molecule agonists of the antioxidant response element (ARE) signaling pathway measured by Nrf2-dependant transcriptional activity (AID 720636; active = well fitted curve in the direction sought with a large enough effect in the repeat runs; an effect the other way counts as inactive or inconclusive;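 also: HepG2 cells with an ARE-driven luciferase reporter; % of control where 0% means no effect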)
In short: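 Cells: ARE-luc HepG2 with Nrf2-responsive luciferase. Medium contained 1% dialyzed FBS. Compound exposure lasted 16 hr at 37 C and 5% CO2, followed by ONE-Glo luciferase detection.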

[6] = qHTS assay for small molecule antagonists of the retinoid-related orphan receptor gamma (ROR-gamma) signaling pathway - cell viability counter screen (AID 720652; active = well fitted curve in the direction sought with a large enough effect in the repeat runs; an effect the other way counts as inactive or inconclusive;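 also: series mostly up to about 92 µM; compound exposure lasted 16 hr before ATP read; % is scaled to controls: 0 for no effect and ±100 for the full control effect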)
In short: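 Counter screen in CHO cells carrying TET-inducible ROR-gamma and an ROR response element-luciferase reporter; cells plated 5 hr, compound pinned, doxycycline added, then 16 hr at 37 C. Viability read as intracellular ATP by CellTiter-Glo luminescence.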

[7] = qHTS assay for small molecule agonists of the antioxidant response element (ARE) signaling pathway measured by Nrf2-dependant transcriptional activity - cell viability counter screen (AID 720653; active = well fitted curve in the direction sought with a large enough effect in the repeat runs; an effect the other way counts as inactive or inconclusive; also: % is scaled to controls: 0 for no effect and ±100 for the full control effect); conditions: ARE-bla HepG2 viability, CellTiter-Glo ATP luminescence, 16 h; stronger effect = lower value
In short: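 Cytotoxicity counter screen: intracellular ATP quantified by CellTiter-Glo luminescence in the same ARE-bla HepG2 plates, after 16 h compound exposure and a 2 h beta-lactamase substrate step.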

[8] = qHTS assay for cell viability of HEK293 cells (AID 743288); conditions: ATP luminescence (CellTiter-Glo), 18 h, stronger effect = lower value; also: % is scaled to controls: 0 for no effect and ±100 for the full control effect; nearly all actives have a fitted effect of over 50% in size
In short: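 Luminescent ATP quantitation served as the viability read-out. Cells (parental HEK293, 2,000/well) received compounds after at least 5 h at 37 C and were exposed for 18 h before a 30 min room-temperature reagent step.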

[9] = qHTS assay for cell viability of the p53RE-bla HCT-116 cell line (AID 743292); also: % is scaled to controls: 0 for no effect and ±100 for the full control effect; nearly all actives have a fitted effect of over 55% in size
In short: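 HCT-116 p53RE-bla cells seeded 4,000/well; 5 h at 37 C; compound (DMSO) added; 16 h at 37 C; CellTiter-Glo added, 30 min RT; luminescence read.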

[10] = target: Nuclear receptor subfamily 1 group I member 2 (Rattus norvegicus) (UniProt Q9R1A7); experiment: qHTS assay for small molecule activators of the rat pregnane X receptor (rPXR) signaling pathway (AID 651751; call rule not given here; also: 0% is about no effect); conditions: rPXR reporter cells, luciferase (One-Glo), 24 h
Nuclear receptor subfamily 1 group I member 2 (Rattus norvegicus), sequence (Q9R1A7 whole entry, looked up): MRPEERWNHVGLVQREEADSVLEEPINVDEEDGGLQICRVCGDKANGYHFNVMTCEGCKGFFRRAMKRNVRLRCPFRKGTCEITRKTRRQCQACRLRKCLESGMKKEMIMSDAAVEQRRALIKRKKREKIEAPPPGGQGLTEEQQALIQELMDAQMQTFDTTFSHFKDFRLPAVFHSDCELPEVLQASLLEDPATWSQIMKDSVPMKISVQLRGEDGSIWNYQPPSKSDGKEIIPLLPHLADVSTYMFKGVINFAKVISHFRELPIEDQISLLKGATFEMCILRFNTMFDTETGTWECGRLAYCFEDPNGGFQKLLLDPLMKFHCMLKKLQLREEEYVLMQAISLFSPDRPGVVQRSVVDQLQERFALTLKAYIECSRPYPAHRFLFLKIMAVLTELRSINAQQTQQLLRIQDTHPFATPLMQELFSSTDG

[11] = qHTS assay for small molecule activators of the human pregnane X receptor (PXR) signaling pathway (AID 720659; call rule not given here; also: 0% is about no effect)
[12] = target: Tumor necrosis factor (Homo sapiens) (UniProt P01375); experiment: qHTS assay to identify small molecules that stimulate Tumor Necrosis Factor-alpha (TNF-alpha) secretion (AID 651757; active = well fitted curve in the direction sought with a large enough effect in the signal ratio; the % refers to the signal ratio; also: 0% is about no effect)
Tumor necrosis factor (Homo sapiens), sequence (P01375 whole entry, looked up): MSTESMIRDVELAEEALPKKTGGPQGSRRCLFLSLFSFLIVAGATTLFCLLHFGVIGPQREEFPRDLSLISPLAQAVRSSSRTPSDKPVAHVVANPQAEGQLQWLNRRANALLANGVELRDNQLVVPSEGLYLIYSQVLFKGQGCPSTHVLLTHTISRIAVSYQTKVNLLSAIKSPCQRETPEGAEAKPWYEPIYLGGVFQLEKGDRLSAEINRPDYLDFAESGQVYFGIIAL
In short: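 THP-1 cells were exposed to compounds for 17 hrs at 37 C, after which secreted TNF-alpha was measured by homogeneous HTRF (TR-FRET) using cryptate- and XL665-labeled anti-TNF-alpha antibodies, read after 3 hr at room temperature.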

[13] = qHTS assay for environmental chemicals that activate the Aryl hydrocarbon Receptor (AhR) signaling pathway (AID 651777); conditions: 1A2-DRE human hepatoma cells, luciferase, 24 h; activation: stronger effect = higher value; also: % of control where 0% means no effect; nearly all actives have a fitted effect of over 15% in size
In short: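 1A2-DRE human hepatoma reporter line; 1,200 cells/well; cmpd or DMSO 24 h, 37 C/5% CO2; One-Glo 30 min RT; luciferase lum.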

CCOc1ccc(NC(C)=O)cc1N
inactive: Potency [1] | Potency [2] | max response [3] -2.02% | Potency [4] | outcome [5] | Potency [6] | max response [7] -8.42% | max response [8] -2.43% | Potency [9] | max response [10] 9.33% | outcome [11]

CC(=O)Nc1ccc(C)cc1
inactive: Potency [1] | Potency [12] | activation [13] -0.295% | max response [3] -1.18% | Potency [4] | outcome [5] | Potency [6] | max response [7] 2.3% | max response [8] -2.69% | Potency [9] | max response [10] -0.0412% | outcome [11]

Nc1cc([N+](=O)[O-])ccc1C(=O)O
inactive: Potency [1] | Potency [12] | activation [13] 3.7% and 3.8% | Potency [4] | outcome [5] | max response [7] -7.64% and 3.66% | max response [8] -6.72% and -9.32% | Potency [9] | max response [10] -5.92% and 1.25% | outcome [11]

CC(C)(c1cc(Br)c(OCC(Br)CBr)c(Br)c1)c1cc(Br)c(OCC(Br)CBr)c(Br)c1 (centres undefined)
inactive: Potency [12] | Potency [2] | activation [13] -1.38% | max response [3] -5.28% | Potency [4] | outcome [5] | Potency [6] | max response [7] -4.49% | max response [8] -17.5% | Potency [9] | max response [10] 6.37% | outcome [11]

O=[N+]([O-])c1ccc(Cl)cc1Cl
inactive: Potency [1] | Potency [12] | activation [13] -1.71% | Potency [4] | outcome [5] | Potency [6] | max response [7] -19.5% | max response [8] 0.0931% | Potency [9] | max response [10] -0.131% | outcome [11]

CCC(O)C(C)(C)C (centres undefined)
inactive: Potency [1] | Potency [12] | activation [13] 0.48% | max response [3] -0.805% | Potency [4] | outcome [5] | Potency [6] | max response [7] -4.91% | max response [8] -6.59% | Potency [9] | max response [10] 7.53% | outcome [11]

CC(C)=C1CCC(C)CC1=O (centres undefined)
inactive: Potency [12] | Potency [2] | activation [13] -0.665% | max response [3] -4.55% | Potency [4] | outcome [5] | Potency [6] | max response [7] 3.25% | max response [8] 10.3% | Potency [9] | max response [10] -2.32% | outcome [11]

Cc1ccc(C#N)cc1
inactive: Potency [1] | Potency [12] | activation [13] 2.83% | max response [3] 0.216% | Potency [4] | outcome [5] | Potency [6] | max response [7] 4.38% | max response [8] -2.64% | Potency [9] | max response [10] 3.52% | outcome [11]

Clc1ccccn1
inactive: Potency [1] | Potency [12] | max response [3] -1.35% | Potency [4] | outcome [5] | Potency [6] | max response [7] -1.74% | max response [8] -2.77% | Potency [9] | max response [10] -2.56% | outcome [11]

c1ccc2c(c1)ccc1ncccc12
inactive: Potency [1] | Potency [12] | activation [13] 3.95% | max response [3] -1.09% | outcome [5] | max response [7] -7.13% | max response [8] 0.663% | Potency [9] | max response [10] 10.2% | outcome [11]

CC(=O)OC(C)=O
inactive: Potency [1] | Potency [12] | activation [13] 1.76% | max response [3] -5.07% | Potency [4] | outcome [5] | Potency [6] | max response [7] 5.05% | Potency [9] | max response [10] 5.82% | outcome [11]

C/C=C(/C)C#N
inactive: Potency [1] | Potency [12] | activation [13] 1.73% | max response [3] -2.14% | Potency [4] | outcome [5] | max response [7] -5.17% | max response [8] 0.0053% | Potency [9] | max response [10] 8.65% | outcome [11]

CCCCCCCCN
inactive: Potency [12] | Potency [2] | activation [13] 1.65% | max response [3] -3.65% | Potency [4] | outcome [5] | max response [7] 1.34% | max response [8] -5.63% | Potency [9] | max response [10] 0.0694% | outcome [11]

CC(N)CN (centres undefined)
inactive: Potency [12] | Potency [2] | activation [13] -0.27% | max response [3] -3.51% | outcome [5] | Potency [6] | max response [7] 0.44% | max response [8] -8.09% | Potency [9] | max response [10] 5.77% | outcome [11]

CC1CCCO1 (centres undefined)
inactive: Potency [1] | Potency [12] | activation [13] 2.22% | max response [3] 0.088% | Potency [4] | outcome [5] | max response [7] -3.62% | max response [8] -15.7% | Potency [9] | max response [10] -1.92% | outcome [11]

O=C(O[C@@H](C(=O)O)[C@@H](OC(=O)c1ccccc1)C(=O)O)c1ccccc1
inactive: Potency [1] | Potency [12] | activation [13] -0.0103% | max response [3] 3.38% | outcome [5] | Potency [6] | max response [7] -4.37% | max response [8] 9.93% | Potency [9] | max response [10] 4.96% | outcome [11]
